FBPA Giardia inh: qHTS Assay for Inhibitors of Fructose-1,6-bisphosphate Aldolase from Giardia Lamblia; A8B2U2; purified Giardia FBPA; Potency, µM (series often up to 59.6 µM), for the others: at the top dose activity, negative = inhibition, actives largely listed as inhibitors; hit rate 0.71% among 290,000; also: potency is read from the fitted curve at half-maximal effect; % is scaled to controls: 0 for no effect and ±100 for the full control effect; nearly all actives have a fitted effect of over 55% in size
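40 nM FBPA preincubated 10 min at RT with compound (up to 57.5 uM final), then substrate plus GAPDH/TPI/NAD/arsenate coupling and diaphorase/resazurin added. Fluorescence read after 20 min at RT, 525/598 nm.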
Cycloheximide cs: Cycloheximide Counterscreen for Small Molecule Inhibitors of Shiga Toxin | max response, % | hit rate 12% among 300,000 | cell reporter, cycloheximide protein synthesis inhibition counterscreen; in the data active = max response mostly above about 13%, no sharp cut-off; inactive = mostly below about 14%; also: read at 38.3 µM for the half of the compounds with a filed dose; 0% is about no effect
RE007 growth inh: qHTS Assay for Inhibitors of the HIV-1 protein Vpr; S. pombe RE007 Vpr strain, BacTiter-Glo ATP luminescence, 24 h; Potency, µM (titrated, usually from 92.2 µM), for the others: top-dose activity change, negative = less growth, hits mostly inhibitors; hit rate 0.21% among 360,000; active = well fitted falling curve with a large enough effect; inconclusive = small, poorly fitted or top-dose-only effect; inactive = no such curve, though single readings can be large or run the other way; also: potency is read from the fitted curve at half-maximal effect; % is scaled to controls: 0 for no effect and ±100 for the full control effect; nearly all actives have a fitted effect of over 50% in size
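Fission yeast RE007 carrying one integrated HIV-1 vpr copy, seeded at OD 0.01 in PMG+AL medium with 23 nL pinned compound. Grown 24 h at 30 degrees; viability read by BacTiter-Glo luminescence after 5 min.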
Shiga inhibitor: A qHTS for Small Molecule Inhibitors of Shiga Toxin; Vero cells, Shiga toxin protein synthesis inhibition reporter; AID 2315, 2010; inhibition, % at 38.7 µM; hit rate 9.2% among 290,000; in the data active = inhibition mostly above about 28%, no sharp cut-off; inactive = mostly below about 43%; also: 0% is about no effect
LmPK inhibitor: qHTS Assay for Inhibitors of Leishmania Mexicana Pyruvate Kinase (LmPK); Potency, µM (top dose mostly 57.5 µM), inactives show top-dose activity change, negative = inhibition, actives largely listed as inhibitors; AID 1721, 2009; purified LmPK, Kinase-Glo ATP luminescence, 1 h; Q27686; hit rate 0.37% among 290,000; also: potency is read from the fitted curve at half-maximal effect; % is scaled to controls: 0 for no effect and ±100 for the full control effect
Target sequence (Q27686 whole entry, looked up): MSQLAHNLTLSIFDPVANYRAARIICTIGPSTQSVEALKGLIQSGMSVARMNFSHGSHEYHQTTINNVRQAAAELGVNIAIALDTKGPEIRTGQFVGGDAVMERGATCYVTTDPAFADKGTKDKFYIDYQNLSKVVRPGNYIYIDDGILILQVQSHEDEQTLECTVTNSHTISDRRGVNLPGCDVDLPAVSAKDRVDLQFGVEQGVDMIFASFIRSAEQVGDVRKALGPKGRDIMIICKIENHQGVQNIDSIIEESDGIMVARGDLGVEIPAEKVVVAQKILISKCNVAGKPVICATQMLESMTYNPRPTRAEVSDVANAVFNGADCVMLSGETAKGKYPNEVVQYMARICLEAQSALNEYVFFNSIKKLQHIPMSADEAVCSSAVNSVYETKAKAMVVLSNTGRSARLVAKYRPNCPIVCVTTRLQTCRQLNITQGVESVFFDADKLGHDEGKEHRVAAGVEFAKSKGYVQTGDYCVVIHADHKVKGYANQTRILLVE
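ATP generated from ADP (0.1 mM) and PEP (0.5 mM) by 0.1 nM LmPK over 1 h at room temperature (pH 7.2 imidazole buffer) was detected by coupled luciferase luminescence. Values were normalized to uninhibited and no-enzyme wells.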
Tb PYK inh: qHTS of Trypanosoma Brucei Inhibitors. hit rate 0.12% among 410,000. Potency, µM (top dose mostly 76.8 µM), without a hit: at the highest dose activity, negative = inhibition, usual class: inhibitors. TbPYK enzyme, Kinase-Glo Plus ATP luminescence, 45 min; also: potency is read from the fitted curve at half-maximal effect; % is scaled to controls: 0 for no effect and ±100 for the full control effect; nearly all actives have a fitted effect of over 50% in size
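Luminescence from Kinase-Glo Plus, added after a 45-minute room-temperature reaction, served as the end-point read-out. The enzyme and substrate were preincubated with compound before ADP (130 uM final) initiated turnover. Concentration-effect curves came from normalized qHTS data.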
* hit, by the source's call; ? = inconclusive; . = no result given. Many of the other results were omitted from the sample, so hits are more common in it than they were. Unless noted, calls follow the shape of the dose curve; as a rule, active = well fitted curve in the direction sought with a large enough effect; inconclusive = small, poorly fitted or top-dose-only effect, or another doubt; inactive = no such curve, though single readings can be large; an effect the other way counts as inactive or inconclusive.

SMILES	FBPA Giardia inh	Cycloheximide cs	RE007 growth inh	Shiga inhibitor	LmPK inhibitor	Tb PYK inh
Cc1ccc(N2C(=O)[C@@H]3CSC(c4ccc(Cl)cc4)N3C2=O)cc1 (some centres not stated)	.	.	.	.	.	-7%
Cc1c(Cl)ccc2sc(NC(=O)c3ccco3)nc12	12%	67*	-16%	83*	-3%	4%
Cc1ccc(CNCCCn2cnc3c(OCc4ccccc4)ncnc32)o1	.	.	-15%	.	.	2%
CC(=O)c1ccc(NC(=O)C2CCN(S(=O)(=O)c3cccs3)CC2)cc1	1%	44*	12%	44*	7%	-1%
COc1ccc(S(=O)(=O)N[C@@H](C)C(=O)OCC(=O)Nc2cc3oc4ccccc4c3cc2OC)cc1	-8%	15*	0%	103*	1%	-5%
CC(=O)c1sc(Nc2nc3cc4c(cc3s2)OCO4)nc1C	-2%	27	-11%	74*	0%	-4%
COCCn1c(N)c(N(Cc2ccccc2)C(=O)c2oc3ccccc3c2C)c(=O)[nH]c1=O	2%	5	-14%	32	7%	10%
CCOc1ccc2nc(SCc3ccccc3C#N)sc2c1	-1%	71*	18%	174*	6%	3%
COc1nc2cc(C)ccc2cc1-c1noc(-c2cccnc2)n1	3%	-5	.	29	0%	.
CN1CCN(c2ccc(-c3ccnn3C(=O)Nc3ccccc3)cc2)CC1	2%	41*	-11%	83	-6%	3%
O=C(OCC(=O)c1c[nH]c2ccccc12)c1ccc(Br)o1	-2%	26*	-14%	111*	0%	0%
C=CCn1cccc(C(=O)Nc2ccc(F)cc2)c1=O	7%	39*	-10%	63*	-2%	0%
CC(=O)c1ccc2noc(-c3ccc(Cl)cc3)c2c1	2%	-3	3%	15	8%	-2%
CCOc1cc(/C=C2/N=C(c3ccc4c(c3)OCO4)OC2=O)ccc1OC(C)=O	.	.	-2%	.	.	-1%
O=c1cc(CSc2nnc(Nc3ccccc3)s2)nc2sccn12	?	-1	0%	-32	7%	-2%
N#Cc1ccccc1NC(=O)c1ccc2c(c1)OCCO2	0%	31*	3%	99*	0%	-2%
COc1ccc(NC(=S)Nc2cnc3ccccc3c2)c(OC)c1	-5%	15	-4%	-4	1%	0%
Cc1cccc(NC(=S)N/N=C/C(C)c2ccccc2)c1C (configuration not stated)	-8%	11	7%	-5	2%	?
Cc1cccc(Cc2nnc(CCC(=O)N(C)Cc3ccncc3C)o2)c1	6%	8	-3%	39	-7%	4%
CC(C1CC2CCC1C2)n1c(-c2ccco2)n[nH]c1=S (configuration not stated)	-15%	-1	12%	-3	13µM*	?
O=C(COc1ccccc1Cl)Nc1ccc(NC(=O)c2ccco2)cc1	3%	-3	6%	-4	0%	0%
CCOC(=O)CSC1=NC(=O)/C(=C\c2ccc(OC(C)=O)cc2)S1	-2%	28*	?	120*	?	-10%
O=C(COc1ccccc1)Nc1cccc(-c2nc3cc4ccccc4cc3[nH]2)c1	-10%	70*	?	79*	-12%	-4%
CCCCc1nc2cc(C(=O)N(C)CCc3cn[nH]c3)ccc2o1	4%	51*	15%	61*	-2%	4%
O=C1CCCN1CC(=O)N1CCCC(N2CCN(c3cccc(Cl)c3)CC2)C1 (configuration not stated)	.	30*	4%	44*	-4%	-5%
